USP17 inh: inhibitors of human USP17 deubiquitinase. A8MUK1. purified USP17, Ub-rhodamine cleavage fluorescence, 3 h. hit rate 6.5% among 47,000. inhibition, % at 50 µM
USP30 block: inhibitors of human USP30 deubiquitinase. Q70CQ3. purified USP30, Ub-rhodamine cleavage fluorescence. inhibition, % at 25 µM. hit rate 5.3% among 47,000. AID 1645860
Target sequence (Q70CQ3 whole entry, looked up): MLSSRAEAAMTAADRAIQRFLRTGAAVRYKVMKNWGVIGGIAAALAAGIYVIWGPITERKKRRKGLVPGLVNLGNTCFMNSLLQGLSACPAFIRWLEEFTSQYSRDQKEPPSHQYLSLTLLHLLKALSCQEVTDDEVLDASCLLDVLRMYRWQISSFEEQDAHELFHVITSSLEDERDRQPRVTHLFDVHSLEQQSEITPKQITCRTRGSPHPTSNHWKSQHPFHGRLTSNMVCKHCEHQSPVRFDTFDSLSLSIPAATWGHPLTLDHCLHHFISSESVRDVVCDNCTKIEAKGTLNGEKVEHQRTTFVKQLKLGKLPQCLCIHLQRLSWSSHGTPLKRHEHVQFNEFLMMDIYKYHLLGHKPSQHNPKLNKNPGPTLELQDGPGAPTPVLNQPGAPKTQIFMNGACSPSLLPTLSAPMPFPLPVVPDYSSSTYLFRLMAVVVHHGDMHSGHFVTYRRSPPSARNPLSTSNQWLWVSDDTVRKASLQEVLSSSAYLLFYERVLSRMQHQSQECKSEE
USP28 inh: blocks human USP28 ubiquitin-rhodamine cleavage. AID 1645857. purified USP28, Ub-rhodamine cleavage fluorescence, 30 min. Q96RU2. hit rate 3% among 47,000. inhibition, % at 25 µM
Each line names hits and unclear results; the compound was inactive in the other large screens. Most compounds without a hit are left out; they make up all but 11% or so of the library. No stated cut-off is given here; in the data, active means inhibition above about 30%; inactive means the rest.

CCCCOc1ccc(C(=O)NC2(c3nc(-c4cccnc4)no3)CCCCC2)cc1	USP30 block 32.4
CCOc1ccccc1-c1noc(Cn2c(=O)[nH]c3cc4c(cc3c2=O)OCO4)n1	none
Cc1cc(C(=O)N[C@H]2[C@H](O)[C@H](O)C[C@@H]2c2ccc(C(F)(F)F)nc2)no1	none
COc1ccc(-c2cccc(C3CN(Cc4ccnn4C)CCO3)n2)cc1 (centres undefined)	none
Cc1c(Cl)cccc1NC(=O)Cn1ccc2ccccc2c1=O	USP17 inh 71.3
O=S1(=O)C[C@H](NCCc2ccccc2)[C@@H](S(=O)(=O)c2ccc(F)cc2)C1	none
O=C(Nc1ccccc1)N1CCC2(CN(Cc3ccccc3Cl)C2)C1	none
O=C(Cn1ccc2ccn(Cc3cccnc3)c2c1=O)NC1CCCC1	none
Clc1ncc(CN2CCc3ccccc3C2)s1	USP28 inh 38
CCOC(=O)N1CCC(NCc2c(C(=O)O)n(Cc3ccc(C)cc3)c3ccccc23)CC1	none
CCN(CC)c1nc(F)c2c(c1F)S(=O)(=O)CCN2Cc1cccnc1	USP17 inh 58
COc1cccc(NS(=O)(=O)c2ccc(-c3c(C)noc3C)cc2)c1	none
CN(C(=O)COC(=O)c1cc(Cl)ccc1O)C1CCCCC1	none
COc1cccc(CC(=O)NC2CC3(CCOCC3)Oc3ccccc32)c1 (centres undefined)	none
O=C(CN1C(=O)NC2(CCCCC2)C1=O)Nc1ccc([N+](=O)[O-])cc1	USP17 inh 65
Cc1nc(N2CCCCC2)ncc1-c1cc(=O)[nH]c(N2c3ccccc3CC2C)n1 (centres undefined)	none
O=C(NCC1CCCO1)c1nn(-c2ccc(F)cc2)c2c1CCCCC2 (centres undefined)	none
Cc1ccc(-c2nnc(N3CCC(C(=O)N4CCN(C)CC4)CC3)o2)cc1	none
CC(C)C(=O)N1CCc2cc(-c3csc(NC(=O)CN4CCCC4)n3)ccc21	none
CC(C)(C)c1nn(-c2ccc(Cl)cc2)c2[nH]c(=O)c(CNCCc3ccccc3)cc12	none
Cc1ccccc1C(=O)Nc1ccc2c(c1)C(=O)N(C)c1ccccc1O2	USP28 inh 40.2
COc1ccc(NS(=O)(=O)c2cc(NC(=O)/C=C/c3ccco3)ccc2N2CCCC2)cc1	USP17 inh 75.4, USP30 block 55.4, USP28 inh 57.2
CCOc1ccc(CNC(=O)c2cn3c(n2)CCCC3)cc1	none
Cc1ccc(NC(=O)c2nnn(-c3cccc(Cl)c3)c2C)cc1C	none
O=C1N[C@@H](Cc2ccccc2)C(=O)N2[C@H]3Nc4ccccc4[C@@]3([C@]34C[C@H]5C(=O)N[C@@H](Cc6ccccc6)C(=O)N5[C@H]3Nc3ccccc34)C[C@@H]12	USP17 inh 52.9, USP30 block 49.5
Cc1ccc(NC(=O)N2CCC(c3nc(C(=O)N4CCCC4)c(C)o3)CC2)cc1	USP30 block 33
O=C(Cc1ccc2c(c1)CCO2)Nc1ccc(-c2cn3ccsc3n2)cc1	USP17 inh 36
COc1cccc(NC(=O)C(C(=O)Nc2cccc(OC)c2)c2ccccc2)c1	none
COc1ccc(COc2ccc3c(C)c(CC(=O)N4CC[C@@]5(O)CCCC[C@H]5C4)c(=O)oc3c2)cc1	USP17 inh 46.1, USP30 block 52.0
O=C(Nc1ccc(Cl)cc1F)c1cc(CN2CCCC2)on1	none
O=C1NC2(COC3(CCN(Cc4ccccn4)CC3)C2)Nc2ccc(Cl)cc21 (centres undefined)	none
CCNC(=O)c1cn(-c2ccc(S(=O)(=O)N3CCCC(C)C3)cn2)cn1 (centres undefined)	USP17 inh 44.0 (no result: USP30 block, USP28 inh)
Cc1ccc(-c2cc3n(n2)CCCN(C(=O)c2ccncc2)C3)cc1	none
Cc1c(O)c(C)c2c(c1O)C(=O)OC(C)(O)C2 (centres undefined)	none
Cc1ccc(C(=O)CC(=O)C(=O)Nc2cccc(F)c2)cc1	none
O=C(Nc1cc2c3c(c1)CC(=O)N3CCC2)c1ccc([N+](=O)[O-])cc1	none
COc1cccc(-c2noc(NCCc3ccc(SC)cc3)n2)c1	USP28 inh 31.8
Cc1ccc(C)c(NC(=O)Cn2c(-n3nc(C)cc3C)nc3c(c2=O)CCC3)c1	none
CCc1ccc(NC(=O)c2nnn(-c3ccc(C)cc3)c2C)cc1	none
CC(OC(=O)c1c2c(nc3ccccc13)CCCC2)C(=O)Nc1ccc(Cl)cc1Cl (centres undefined)	USP17 inh 30
CCn1nccc1C(=O)N1CCc2c(nc(-c3ccc(OC)cc3)[nH]c2=O)C1	none
CC(Oc1nncc2ccccc12)C(=O)Nc1ccc(Cl)cc1Cl (centres undefined)	USP17 inh 67, USP30 block 72
Cc1oc2cc3oc(=O)c(CC(=O)N4CCC5(O)CCCCC5C4)c(C)c3cc2c1C (centres undefined)	none
O=c1[nH]c(C2CCN(S(=O)(=O)c3ccccc3)CC2)nc2c1nnn2Cc1c(Cl)cccc1Cl	USP30 block 39
CC1=C(c2ccc(F)cc2)S(=O)(=O)NC1=NCC(=O)Nc1c(C)cccc1C	none
CCn1cnnc1C1CCCN(Cc2ccc(C)cc2)C1 (centres undefined)	none (no result: USP17 inh)
CCn1c(=O)c(CCC(=O)N2CCN(C)CC2)c(C)c2c(C)nn(-c3ccccc3)c21	none
COCCn1ccc2nc(C)c(C(=O)NC3CCN(Cc4ccccc4)CC3)cc2c1=O	none
